Results from the supplement of paper PMC8866396.
± gives the standard deviation of the averaged measurements.

Experiments:
IL-6-GFP PC-9GR = assay: cell viability (CCK-8 OD) relative to DMSO control (fraction of control); higher = more viable cells; conditions: compound concentration: 10 uM; treatment time: 48 h
How it was run: (§1)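 PC-9 and PC-9GR lung cancer cells overexpressing IL-6-GFP from a lentiviral construct were plated at 3000 cells/well in 96-well plates. Each compound from a purchased 510-compound library was added at a final 10 μM for 48 h, with a parallel plate set used for GFP imaging. Viability was measured by CCK-8 absorbance and expressed as each well's optical density divided by the vehicle (DMSO) control well, from two independent replicates.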

IL-6-GFP PC-9 = assay: as above; conditions: compound concentration: 10 uM; treatment time: 48 h
How it was run: as §1

Row | Compound | cell viability (IL-6-GFP PC-9GR) | cell viability (IL-6-GFP PC-9)
1 | CC12CCC3c4ccc(OC(=O)N(CCCl)CCCl)cc4CCC3C1CCC2OP(=O)([O-])[O-].[Na+].[Na+] (centres undefined) [Estramustine phosphate sodium] | 0.645 ± 0.29 | 1.01 ± 0.25
2 | CC(C)C12OC1C1OC13C1(C)CCC4=C(COC4=O)C1CC1OC13C2O (centres undefined) [Triptolide (PG490)] | 0.466 ± 0.21 | 0.447 ± 0.12
3 | O=P1(NCCCl)OCCCN1CCCl (centres undefined) [Ifosfamide] | 1.15 ± 0.092 | 0.8 ± 0.02
4 | O=c1c2ccccc2[se]n1-c1ccccc1 [Ebselen] | 0.788 ± 0.063 | 1.36 ± 0.22
5 | CCC1=CC2CN3CCc4c([nH]c5ccccc45)C(C(=O)OC)(C2)C13 (centres undefined) [Catharanthine] | 1.02 ± 0.093 | 1.1 ± 0.1
6 | CC(C)(C)NCC(O)c1ccccc1Cl.Cl (centres undefined) [Tulobuterol hydrochloride] | 1.07 ± 0.17 | 1.08 ± 0.15
7 | CN(C)NC(=O)CCC(=O)O [Daminozide] | 1.09 ± 0.18 | 1.28 ± 0.05
8 | O.O=P1(N(CCCl)CCCl)NCCCO1 (centres undefined) [Cyclophosphamide Monohydrate] | 1.16 ± 0.065 | 1.2 ± 0.029
9 | CCC1(O)C(=O)OCc2c1cc1n(c2=O)Cc2cc3ccccc3nc2-1 (centres undefined) [Camptothecin] | 0.807 ± 0.36 | 0.364 ± 0.036
10 | Cc1c(N)nc(C(CC(N)=O)NCC(N)C(N)=O)nc1C(=O)NC(C(=O)NC(C)C(O)C(C)C(=O)NC(C(=O)NCCc1nc(-c2nc(C(=O)NCCC[S+](C)C)cs2)cs1)C(C)O)C(OC1OC(CO)C(O)C(O)C1OC1OC(CO)C(O)C(OC(N)=O)C1O)c1c[nH]cn1.O=S(=O)([O-])O (centres undefined) [Bleomycin sulfate] | 0.653 ± 0.13 | 0.473 ± 0.051
11 | Cn1c(CCCC(=O)O)nc2cc(N(CCCl)CCCl)ccc21 [Bendamustine] | 1.02 ± 0.09 | 1.02 ± 0.18
12 | O=C(O)CCCc1ccc(N(CCCl)CCCl)cc1 [Chloroambucil] | 0.937 ± 0.15 | 0.97 ± 0.18
13 | COC1=CC2C3Cc4ccc(OC)c(O)c4C2(CCN3C)CC1=O (centres undefined) [Sinomenine] | 1.31 ± 0.18 | 1.19 ± 0.097
14 | Cc1cccc(C(C)c2c[nH]cn2)c1C.Cl (centres undefined) [Medetomidine HCl] | 1.25 ± 0.37 | 1.09 ± 0.011
15 | COc1cc(C2c3cc4c(cc3C(O)C3COC(=O)C23)OCO4)cc(OC)c1OC (centres undefined) [Picropodophyllin (PPP)] | 0.668 ± 0.27 | 0.603 ± 0.07
16 | CC1CCC2N(C1)CC1C3CC4C(CC(O)C5CC(O)CCC54C)C3CCC1C2(C)O (centres undefined) [Peimine] | 1.12 ± 0.26 | 1.211 ± 0.0049

Row | Compound | cell viability (IL-6-GFP PC-9GR) | cell viability (IL-6-GFP PC-9)
17 | COc1cc2c(cc1O)CC1c3c(cc(O)c(OC)c3-2)CCN1C (centres undefined) [Boldine] | 0.922 ± 0.2 | 1.05 ± 0.11
18 | C=CCN1CC(C(=O)N(CCCN(C)C)C(=O)NCC)CC2c3cccc4[nH]cc(c34)CC21 (centres undefined) [Cabergoline] | 0.968 ± 0.23 | 1.05 ± 0.21
19 | O=C(O)C1C2CCC(O2)C1C(=O)[O][Na] (centres undefined) [Sodium Demethylcantharidate] | 1.12 ± 0.29 | 1.31 ± 0.083
20 | CCC1(O)C(=O)OCc2c1cc1n(c2=O)Cc2c-1nc1ccccc1c2CCNC(C)C.Cl (centres undefined) [Belotecan (CKD-602) hydrochloride] | 0.322 ± 0.15 | 0.349 ± 0.055
21 | CC(C)[N+](C)(CCC(C(N)=O)(c1ccccc1)c1ccccc1)C(C)C.[I-] [Isopropamide Iodide] | 0.876 ± 0.069 | 0.841 ± 0.16
22 | Cl.Cn1c(CCCC(=O)O)nc2cc(N(CCCl)CCCl)ccc21 [Bendamustine HCl] | 1.26 ± 0.066 | 1.2 ± 0.11
23 | NC(Cc1ccc(N(CCCl)CCCl)cc1)C(=O)O (centres undefined) [Melphalan] | 0.78 ± 0.037 | 0.891 ± 0.076
24 | CC(C)C12OC1C1OC13C1(C)CCC4=C(COC4=O)C1CC1OC13C2=O (centres undefined) [Triptonide] | 0.403 ± 0.18 | 0.467 ± 0.063
25 | c1ccc2c(c1)Sc1ccccc1N2CC1CN2CCC1CC2 (centres undefined) [Mequitazine] | 0.705 ± 0.19 | 1.01 ± 0.021
26 | Cn1cc(C2=C(c3cn(C4CCN(Cc5ccccn5)CC4)c4ccccc34)C(=O)NC2=O)c2ccccc21 | 1.09 ± 0.062 | 1.09 ± 0.16
27 | COc1cc2c(c(OC)c1OC)-c1ccc(OC)c(=O)cc1C(NC(C)=O)CC2 (centres undefined) [Colchicine] | 0.584 ± 0.1 | 0.686 ± 0.078
28 | CC1CC(=O)CC2CCC3C4CCC(O)C4(C)CCC3C12C (centres undefined) [Mesterolone] | 1.26 ± 0.32 | 1.21 ± 0.12
29 | CC12CCC3C(CCC4=C(O)C(=O)CCC43C)C1CCC2=O (centres undefined) [Formestane] | 1.4 ± 0.13 | 0.466 ± 0.055
30 | COC(=O)CC(O)(CCC(C)(C)O)C(=O)OC1C(OC)=CC23CCCN2CCc2cc4c(cc2C13)OCO4 (centres undefined) [Harringtonine] | 0.245 ± 0.14 | 0.323 ± 0.058
31 | COC1=CC2C3Cc4ccc(OC)c(O)c4C2(CCN3C)CC1=O.Cl (centres undefined) [Sinomenine hydrochloride] | 1.33 ± 0.43 | 1.28 ± 0.086
32 | O=C(O)c1nn(Cc2ccc(Cl)cc2Cl)c2ccccc12 [Lonidamine] | 1.29 ± 0.1 | 1.19 ± 0.13
